In paper PMC12864922, “TDP-43 directly inhibits mRNA accumulation in neurites through modulation of mRNA stability”:
The full ranking holds about 9,900 sequences; the median of “r (bound/input frequency ratio)” is about 0.7, and the highest 2% start at about 6.5. The full list was thinned out, with the highest values kept by preference.

B1: ENSMUSG00000058297.3|Spock2|233:237;241:254 (ssRNA)
RNA: GGGAGUUCUACAGUCCGACGAUCGCUUCGAUAUCCGCAUGCUAAGAAAAGGAGACAGAAGAGGCAGGGGAGGAGGCCGAGGAGGAGGAGGGUGAGGCGGGUGAGGCAGAUGAUGGAGGCUACAUCUGGUAGAUAGCCCUCGACGGCCUCGGCAGGCCAGGGUGCCGACGGCCAGAAAGACAGGCCAGAAGAGACCUGGACAACAGCAGGCAACUUAGCAAAUGGAUCCGGAAGUCAGUGCGGAGGACCCUGGCUCCAGUGGGGGAGGACUGGGGACACACGCUACACACAUACACACAUAUGACUCUUGCGGUCGCACUAGUGUGGAAUUCUCGGGUGUCAAGG
B2: ENSMUSG00000058297.15|Spock2 (ssRNA)
RNA: GGGAGUUCUACAGUCCGACGAUCGCUUCGAUAUCCGCAUGCUAAGGCUACAUCUGGUAGAUAGCCCUCGACGGCCUCGGCAGGCCAGGGUGCCGACGGCCAGAAAGACAGGCCAGAAGAGACCUGGACAACAGCAGGCAACUUAGCAAAUGGAUCCGGAAGUCAGUGCGGAGGACCCUGGCUCCAGUGGGGGAGGACUGGGGAGUGUGGCUUGUGUGUAUGUGUGAUAUGAGAUGUGUGUGUAUGAUGUGAGAUGUGAGUGUGUGAUGUGAGAUGUGUGUAUGUGAGAUGUGUGUGUGUGUGUCUCUUGCGGUCGCACUAGUGUGGAAUUCUCGGGUGUCAAGG
B3: ENSMUSG00000058297.2|Spock2|239:243;247:260 (ssRNA)
RNA: GGGAGUUCUACAGUCCGACGAUCGCUUCGAUAUCCGCAUGCUAUGAGGAAGAAAAGGAGACAGAAGAGGCAGGGGAGGAGGCCGAGGAGGAGGAGGGUGAGGCGGGUGAGGCAGAUGAUGGAGGCUACAUCUGGUAGAUAGCCCUCGACGGCCUCGGCAGGCCAGGGUGCCGACGGCCAGAAAGACAGGCCAGAAGAGACCUGGACAACAGCAGGCAACUUAGCAAAUGGAUCCGGAAGUCAGUGCGGAGGACCCUGGCUCCAGUGGGGGAGGACUGGGGACACACGCUACACACAUACACACCUCUUGCGGUCGCACUAGUGUGGAAUUCUCGGGUGUCAAGG
B4: ENSMUSG00000058297.16|Spock2 (ssRNA)
RNA: GGGAGUUCUACAGUCCGACGAUCGCUUCGAUAUCCGCAUGCUACAUCUGGUAGAUAGCCCUCGACGGCCUCGGCAGGCCAGGGUGCCGACGGCCAGAAAGACAGGCCAGAAGAGACCUGGACAACAGCAGGCAACUUAGCAAAUGGAUCCGGAAGUCAGUGCGGAGGACCCUGGCUCCAGUGGGGGAGGACUGGGGAGUGUGGCUUGUGUGUAUGUGUGAUAUGAGAUGUGUGUGUAUGAUGUGAGAUGUGAGUGUGUGAUGUGAGAUGUGUGUAUGUGAGAUGUGUGUGUGUGUGUGUGUGUCUCUUGCGGUCGCACUAGUGUGGAAUUCUCGGGUGUCAAGG
B5: ENSMUSG00000058297.14|Spock2|167:171;175:188;197:208;222:228;237:246;252:260 (ssRNA)
RNA: GGGAGUUCUACAGUCCGACGAUCGCUUCGAUAUCCGCAUGCUAUGAUGGAGGCUACAUCUGGUAGAUAGCCCUCGACGGCCUCGGCAGGCCAGGGUGCCGACGGCCAGAAAGACAGGCCAGAAGAGACCUGGACAACAGCAGGCAACUUAGCAAAUGGAUCCGGAAGUCAGUGCGGAGGACCCUGGCUCCAGUGGGGGAGGACUGGGGACACACGCUACACACAUACACACAUAUGAGAACACACACAUACAUGUGAGAUGUGACACACACAUGUGAGAACACACAUACUGAGAACACACACACUCUUGCGGUCGCACUAGUGUGGAAUUCUCGGGUGUCAAGG
B6: ENSMUSG00000058297.16|Spock2|155:159;163:176;185:196;210:216;225:234;240:260 (ssRNA)
RNA: GGGAGUUCUACAGUCCGACGAUCGCUUCGAUAUCCGCAUGCUACAUCUGGUAGAUAGCCCUCGACGGCCUCGGCAGGCCAGGGUGCCGACGGCCAGAAAGACAGGCCAGAAGAGACCUGGACAACAGCAGGCAACUUAGCAAAUGGAUCCGGAAGUCAGUGCGGAGGACCCUGGCUCCAGUGGGGGAGGACUGGGGACACACGCUACACACAUACACACAUAUGAGAACACACACAUACAUGUGAGAUGUGACACACACAUGUGAGAACACACAUACUGAGAACACACACACACACACACACACUCUUGCGGUCGCACUAGUGUGGAAUUCUCGGGUGUCAAGG
B7: ENSMUSG00000058297.11|Spock2 (ssRNA)
RNA: GGGAGUUCUACAGUCCGACGAUCGCUUCGAUAUCCGCAUGCUAUGAGGCGGGUGAGGCAGAUGAUGGAGGCUACAUCUGGUAGAUAGCCCUCGACGGCCUCGGCAGGCCAGGGUGCCGACGGCCAGAAAGACAGGCCAGAAGAGACCUGGACAACAGCAGGCAACUUAGCAAAUGGAUCCGGAAGUCAGUGCGGAGGACCCUGGCUCCAGUGGGGGAGGACUGGGGAGUGUGGCUUGUGUGUAUGUGUGAUAUGAGAUGUGUGUGUAUGAUGUGAGAUGUGAGUGUGUGAUGUGAGAUGUGUGCUCUUGCGGUCGCACUAGUGUGGAAUUCUCGGGUGUCAAGG
B8: ENSMUSG00000058297.14|Spock2 (ssRNA)
RNA: GGGAGUUCUACAGUCCGACGAUCGCUUCGAUAUCCGCAUGCUAUGAUGGAGGCUACAUCUGGUAGAUAGCCCUCGACGGCCUCGGCAGGCCAGGGUGCCGACGGCCAGAAAGACAGGCCAGAAGAGACCUGGACAACAGCAGGCAACUUAGCAAAUGGAUCCGGAAGUCAGUGCGGAGGACCCUGGCUCCAGUGGGGGAGGACUGGGGAGUGUGGCUUGUGUGUAUGUGUGAUAUGAGAUGUGUGUGUAUGAUGUGAGAUGUGAGUGUGUGAUGUGAGAUGUGUGUAUGUGAGAUGUGUGUGUCUCUUGCGGUCGCACUAGUGUGGAAUUCUCGGGUGUCAAGG
B9: ENSMUSG00000058297.15|Spock2|161:165;169:182;191:202;216:222;231:240;246:260 (ssRNA)
RNA: GGGAGUUCUACAGUCCGACGAUCGCUUCGAUAUCCGCAUGCUAAGGCUACAUCUGGUAGAUAGCCCUCGACGGCCUCGGCAGGCCAGGGUGCCGACGGCCAGAAAGACAGGCCAGAAGAGACCUGGACAACAGCAGGCAACUUAGCAAAUGGAUCCGGAAGUCAGUGCGGAGGACCCUGGCUCCAGUGGGGGAGGACUGGGGACACACGCUACACACAUACACACAUAUGAGAACACACACAUACAUGUGAGAUGUGACACACACAUGUGAGAACACACAUACUGAGAACACACACACACACACUCUUGCGGUCGCACUAGUGUGGAAUUCUCGGGUGUCAAGG

molecular target: TDP-43 (Homo sapiens, UniProt Q13148 1-414); test: RNA Bind-n-Seq with designed 260-mer pool; 25 mM Tris-HCl, 150 mM KCl, 3 mM MgCl2, BSA (printed 500 mg/mL), 20 units/mL SUPERase IN; pH not stated; 500 nM RNA pool, 1 h, 4 C; TDP-43 5, 50, 500 nM; high values mean tight binding; conditions: protein: recombinant; tags: SBP (GST cleaved off with PreScission; pGEX-GST-SBP)
Sequence (Q13148 whole entry): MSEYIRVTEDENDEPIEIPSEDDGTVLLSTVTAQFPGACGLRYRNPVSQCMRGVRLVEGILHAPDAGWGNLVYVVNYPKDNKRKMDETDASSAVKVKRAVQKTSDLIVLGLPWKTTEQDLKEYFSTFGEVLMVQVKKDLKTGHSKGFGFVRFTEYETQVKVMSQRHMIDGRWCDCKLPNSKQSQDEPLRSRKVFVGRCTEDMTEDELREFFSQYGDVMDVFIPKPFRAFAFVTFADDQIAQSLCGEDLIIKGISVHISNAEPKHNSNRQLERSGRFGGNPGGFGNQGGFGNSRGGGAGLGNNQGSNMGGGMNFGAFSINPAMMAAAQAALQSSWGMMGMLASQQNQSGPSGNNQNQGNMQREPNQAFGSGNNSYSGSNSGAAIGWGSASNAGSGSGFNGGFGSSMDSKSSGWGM
Outline: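 Duplicate measurements used two independent batches of recombinant SBP-tagged TDP-43, which was captured on streptavidin beads at 5, 50 or 500 nM. The beads were incubated with 500 nM of an in vitro-transcribed 260-nt 3′ UTR oligo pool for 1 h at 4 °C in 25 mM Tris-HCl, 150 mM KCl, 3 mM MgCl2, BSA and SUPERase IN. After washing, biotin elution, reverse transcription, PCR amplification and sequencing, binding was expressed as R: each oligo's normalized read abundance in the bound sample over its abundance in input.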

Binder | binding signal
B1 | 2.67 R (bound/input frequency ratio)
B2 | 7.97 R (bound/input frequency ratio)
B3 | 2.26 R (bound/input frequency ratio)
B4 | 7.85 R (bound/input frequency ratio)
B5 | 1.95 R (bound/input frequency ratio)
B6 | 2.54 R (bound/input frequency ratio)
B7 | 8.12 R (bound/input frequency ratio)
B8 | 8.13 R (bound/input frequency ratio)
B9 | 2.53 R (bound/input frequency ratio)
